A short description of assay [1]: qHTS for Inhibitors of Plasmodium falciparum (DD2) proliferation (AID 504314). Further: potency means the concentration at half of the fitted maximal effect.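 On activity, negative = inhibition: parasite DNA measured by SYBR Green fluorescence after red cell lysis; plate controls were DMSO vehicle for no effect and artemisinin wells for full effect.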 Summed up: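 Infected RBCs, 0.3% parasitemia, 2.5% Hct; compound 72 h, 37C/5% CO2; lyse + SYBR Green I, RT overnight, dark; read ex485/em535; normalize to DMSO and artemisinin 0.29 uM.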
On the technique in general: qHTS replaces the single test concentration by a dilution series.

A short description of assay [2]: qHTS for Inhibitors of Plasmodium falciparum (HB3) proliferation (AID 504318). Further: nearly all actives have a fitted effect of over 60% in size. Further: potency means the concentration at half of the fitted maximal effect.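 On activity change, negative = inhibition: 0% = DMSO vehicle and -100% = artemisinin control.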 Summed up:
(§1)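 Erythrocytes infected with P. falciparum line (0.3% parasitemia, 2.5% hematocrit final) incubated with compounds 72 h at 37 °C, 5% CO2; SYBR Green lysis buffer added, fluorescence read next day. Normalized to 0.29 uM artemisinin and DMSO.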

Assay [3] in a line: qHTS for Inhibitors of Plasmodium falciparum (CP250) proliferation (AID 504320).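 Further: plate controls were DMSO vehicle for no effect and 0.29 µM artemisinin control for full effect.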 In a few lines:
as §1

The target in assay [4] is Atrial natriuretic peptide receptor 1 (Homo sapiens) (UniProt P16066). The assay is described as follows: Natriuretic polypeptide receptor (hNpr1) antagonism - Pilot CMLD screen (AID 1347052; calls by dose curve;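 further: HEK293 cells with hNpr1 stimulated by hNppA peptide at 0.1 nM; cGMP level read as GloSensor luciferase luminescence after agonist stimulation; series mostly up to about 9.2 µM; on the % scale 0 is the no-effect control and ±100 the full control effect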).
Sequence of Atrial natriuretic peptide receptor 1 (Homo sapiens) (P16066 whole entry, looked up): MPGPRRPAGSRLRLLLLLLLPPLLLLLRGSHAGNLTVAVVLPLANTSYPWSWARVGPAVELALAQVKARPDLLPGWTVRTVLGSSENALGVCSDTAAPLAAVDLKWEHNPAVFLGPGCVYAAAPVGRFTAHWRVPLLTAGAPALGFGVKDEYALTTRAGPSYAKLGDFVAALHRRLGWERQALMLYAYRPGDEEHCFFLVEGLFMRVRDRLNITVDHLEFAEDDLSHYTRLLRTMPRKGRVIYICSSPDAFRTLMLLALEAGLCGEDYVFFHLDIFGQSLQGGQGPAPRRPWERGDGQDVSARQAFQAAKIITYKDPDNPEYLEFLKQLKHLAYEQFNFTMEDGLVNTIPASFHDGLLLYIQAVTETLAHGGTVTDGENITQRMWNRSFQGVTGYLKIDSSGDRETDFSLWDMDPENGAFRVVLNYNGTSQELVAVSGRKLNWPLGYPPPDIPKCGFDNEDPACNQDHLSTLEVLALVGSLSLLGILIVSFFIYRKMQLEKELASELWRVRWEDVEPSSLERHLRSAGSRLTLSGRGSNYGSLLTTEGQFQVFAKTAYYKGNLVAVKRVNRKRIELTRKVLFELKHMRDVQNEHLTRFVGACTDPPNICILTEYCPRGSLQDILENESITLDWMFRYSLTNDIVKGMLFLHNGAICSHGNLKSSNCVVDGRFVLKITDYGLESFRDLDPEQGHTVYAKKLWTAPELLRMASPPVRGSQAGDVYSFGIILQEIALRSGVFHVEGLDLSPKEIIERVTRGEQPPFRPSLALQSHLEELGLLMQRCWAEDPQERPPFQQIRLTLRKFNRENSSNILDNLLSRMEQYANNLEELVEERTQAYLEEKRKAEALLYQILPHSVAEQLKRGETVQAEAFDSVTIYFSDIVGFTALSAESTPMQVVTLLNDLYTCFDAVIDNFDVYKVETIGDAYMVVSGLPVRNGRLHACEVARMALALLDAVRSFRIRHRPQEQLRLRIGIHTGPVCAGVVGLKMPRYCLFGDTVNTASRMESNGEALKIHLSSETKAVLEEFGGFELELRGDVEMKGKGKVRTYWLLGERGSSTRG
Assay [5] can be described thus: qHTS for Inhibitors of Plasmodium falciparum (7G8) proliferation (AID 504316).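 Further: series mostly up to about 6.7 µM; 0% = DMSO vehicle and -100% = 0.29 µM artemisinin full kill; nearly all actives have a fitted effect of over 65% in size.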 In a few lines:
as §1

Assay [6] has as its target Cytochrome P450 2C9 (Homo sapiens) (UniProt P11712). Kind of assay: qHTS Assay for Inhibitors and Substrates of Cytochrome P450 2C9 (AID 883). Further: on the % scale 0 is the no-effect control and ±100 the full control effect; nearly all actives have a fitted effect of over 60% in size. Summed up: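 A luminogenic readout tracked human CYP2C9 (10nM) converting deoxyluciferin (100uM, at KM) in 25mM KPO4 during 60 min at 37C with regenerated NADPH. Values normalized to 57uM sulphaphenazole as complete inhibition.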

For assay [7], the target named is Cytochrome P450 3A4 (Homo sapiens) (UniProt P08684). Kind of assay: qHTS Assay for Inhibitors and Substrates of Cytochrome P450 3A4 (AID 884). Further: series mostly up to about 57 µM; on the % scale 0 is the no-effect control and ±100 the full control effect; nearly all actives have a fitted effect of over 50% in size. In a few lines:
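20 nM human CYP3A4 with 25 uM Luciferin-PPXE (at KM) in 200 mM KPO4, preincubated 10 min with compound; NADPH regeneration started a 60 min RT reaction. Luciferin detected by luminescence, normalized to 57 uM ketoconazole as full inhibition.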

For assay [8], the target named is Cytochrome P450 2D6 (Homo sapiens) (UniProt P10635). Kind of assay: qHTS Assay for Inhibitors and Substrates of Cytochrome P450 2D6 (AID 891).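 Further: luciferin methyl ether substrate demethylated by CYP2D6 with NADPH regeneration; on the % scale 0 is the no-effect control and ±100 the full control effect; nearly all actives have a fitted effect of over 60% in size.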 In a few lines:
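Human CYP2D6 (5 nM) with 30 uM Luciferin-ME EGE (at Km) in 100 mM KPO4, compound preincubated 10 min, then NADPH regeneration system for 60 min at room temperature. Luciferin read by luminescence; normalized to 1.43 uM quinidine.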

Assay [9] has as its target Cytochrome P450 2C19 (Homo sapiens) (UniProt P33261). Kind of assay: qHTS Assay for Inhibitors and Substrates of Cytochrome P450 2C19 (AID 899). Further: on the % scale 0 is the no-effect control and ±100 the full control effect; nearly all actives have a fitted effect of over 60% in size. Summed up:
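NADPH-dependent conversion of Luciferin-H EGE (10uM, at KM) by 5nM enzyme in 50mM KPO4, 60 min at 37C following 10 min compound preincubation. Stopped with luciferin detection buffer; luminescence read after 20 min.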

Results filed as inconclusive are left out. Unmarked numbers belong to inactive results. The source made the active and inactive calls. Unless noted, the call rests on the fitted dose curve; in most records, active means well fitted curve in the direction sought with a large enough effect; inconclusive means small, poorly fitted or top-dose-only effect, or another doubt; inactive means no such curve, though single readings can be large; an effect the other way counts as inactive or inconclusive.

Sequence of Cytochrome P450 2D6 (Homo sapiens) (P10635 whole entry, looked up): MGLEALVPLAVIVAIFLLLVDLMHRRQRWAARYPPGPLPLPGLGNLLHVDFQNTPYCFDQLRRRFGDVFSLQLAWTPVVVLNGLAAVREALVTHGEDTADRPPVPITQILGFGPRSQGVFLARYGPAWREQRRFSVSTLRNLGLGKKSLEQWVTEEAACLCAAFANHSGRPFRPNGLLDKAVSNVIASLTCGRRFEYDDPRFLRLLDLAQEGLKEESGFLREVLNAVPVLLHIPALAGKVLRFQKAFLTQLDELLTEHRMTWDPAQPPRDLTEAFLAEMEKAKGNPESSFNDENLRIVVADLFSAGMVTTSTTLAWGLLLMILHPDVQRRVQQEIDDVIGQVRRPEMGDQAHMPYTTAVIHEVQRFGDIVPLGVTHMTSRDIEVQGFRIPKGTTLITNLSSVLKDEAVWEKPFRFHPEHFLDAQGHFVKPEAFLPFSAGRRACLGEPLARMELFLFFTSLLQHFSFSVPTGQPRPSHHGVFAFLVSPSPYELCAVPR
Sequence of Cytochrome P450 2C19 (Homo sapiens) (P33261 whole entry, looked up): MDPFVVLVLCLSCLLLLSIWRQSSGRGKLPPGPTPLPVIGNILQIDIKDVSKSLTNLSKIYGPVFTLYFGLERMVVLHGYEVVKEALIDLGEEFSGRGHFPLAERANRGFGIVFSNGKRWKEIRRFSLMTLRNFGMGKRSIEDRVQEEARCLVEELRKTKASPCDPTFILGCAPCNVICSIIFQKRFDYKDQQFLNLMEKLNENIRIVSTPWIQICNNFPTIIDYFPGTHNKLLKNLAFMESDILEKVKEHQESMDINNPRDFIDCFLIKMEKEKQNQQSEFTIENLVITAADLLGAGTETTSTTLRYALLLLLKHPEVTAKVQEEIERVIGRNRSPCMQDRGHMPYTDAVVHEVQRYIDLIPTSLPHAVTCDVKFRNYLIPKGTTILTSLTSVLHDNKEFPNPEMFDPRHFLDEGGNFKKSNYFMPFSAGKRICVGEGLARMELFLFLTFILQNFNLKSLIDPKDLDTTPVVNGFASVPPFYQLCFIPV
Sequence of Cytochrome P450 2C9 (Homo sapiens) (P11712 whole entry, looked up): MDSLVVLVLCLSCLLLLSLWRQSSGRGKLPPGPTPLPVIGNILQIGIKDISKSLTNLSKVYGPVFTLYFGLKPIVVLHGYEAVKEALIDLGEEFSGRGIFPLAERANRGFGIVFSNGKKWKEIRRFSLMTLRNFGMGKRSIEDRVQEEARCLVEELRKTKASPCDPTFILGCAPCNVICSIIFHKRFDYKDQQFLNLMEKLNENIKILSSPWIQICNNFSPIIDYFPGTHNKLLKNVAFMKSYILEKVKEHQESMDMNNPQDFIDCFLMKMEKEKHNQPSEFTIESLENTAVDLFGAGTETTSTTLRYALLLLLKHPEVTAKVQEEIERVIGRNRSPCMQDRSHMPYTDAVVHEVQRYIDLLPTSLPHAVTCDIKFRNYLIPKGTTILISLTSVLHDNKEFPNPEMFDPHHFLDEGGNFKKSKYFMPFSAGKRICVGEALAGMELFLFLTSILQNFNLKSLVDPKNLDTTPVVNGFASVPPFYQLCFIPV
Sequence of Cytochrome P450 3A4 (Homo sapiens) (P08684 whole entry, looked up): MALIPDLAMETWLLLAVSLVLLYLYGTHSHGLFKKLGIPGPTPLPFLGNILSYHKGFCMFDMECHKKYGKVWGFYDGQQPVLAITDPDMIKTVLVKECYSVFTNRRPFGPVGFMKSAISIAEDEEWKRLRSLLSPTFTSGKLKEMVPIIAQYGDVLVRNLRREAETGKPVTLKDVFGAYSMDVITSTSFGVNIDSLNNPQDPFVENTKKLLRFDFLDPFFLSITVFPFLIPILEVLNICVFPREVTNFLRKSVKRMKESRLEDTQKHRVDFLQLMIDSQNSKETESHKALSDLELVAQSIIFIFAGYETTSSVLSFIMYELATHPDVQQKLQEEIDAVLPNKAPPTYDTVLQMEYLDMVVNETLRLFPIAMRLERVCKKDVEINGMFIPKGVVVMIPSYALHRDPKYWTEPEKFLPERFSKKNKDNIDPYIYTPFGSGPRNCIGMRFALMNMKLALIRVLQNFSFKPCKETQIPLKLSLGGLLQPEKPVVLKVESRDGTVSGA

As to `CC1=CC[C@@H](COc2ccccc2)O[C@@]2(C1)C(=O)Nc1ccccc12`, the Potency entry in assay [1], in assay [2], in assay [3] and in assay [4] was “inactive” throughout.
`COc1cccc(C(CC2=CCCCC2)NC(=O)C(F)(F)F)c1` (stereo not given): the Potency entry in assay [1], in assay [2], in assay [3] and in assay [4] was “inactive” in each case.
Regarding `C=C(C)C(O)C=Cc1ccccc1OC` (stereo not given), the Potency entry in [1], in assay [2], in assay [3] and in assay [4] was “inactive” each time.
As to `C=CCN1c2ccccc2[C@]23CCC(=O)N(CCc4ccccn4)C2=NC(C(=O)OC)=C(C(=O)OC)[C@H]13`, the Potency result in [1], in assay [3] and in [4] was “inactive” throughout.
As to `CC(CCC(=O)OC[C@H]1O[C@H](C#Cc2ccccc2)C=C[C@H]1Oc1ccc(C)cc1)=NO[C@@H](C)CN1CCCCc2nc(C)c(C)cc21`, the Potency entry in assay [1], in assay [2], in assay [3] and in [4] was “inactive” in each case.
As for `C=C(Nc1ccc(OC)cc1)C(=O)OC`, the Potency entry in assay [1], in [2] and in assay [4] was “inactive” each time.
Turning to `CCOC(=O)C1(C(=O)OCC)CC2=C(C=CC3=C(C=C2)CC(C(=O)OCC)(C(=O)OCC)C3)C1`, the Potency entry in [1], in [3] and in [4] was “inactive” in each case.
In the case of `C=C[C@@]1(C)CCC=C2C(=O)CCC[C@H]21`, the Potency result in assay [1], in [2], in [3] and in assay [4] was “inactive” each time.
Take `O=C(NCCOc1ccccc1)O[C@@H]1C(=O)c2cc(Br)ccc2O[C@H]1c1ccc2c(c1)OCO2`: the Potency result in assay [1], in [3] and in assay [4] was “inactive” throughout.
With `CC(C)=CCCC(C)=CCN1C(=O)[C@]2(O[C@H](C)CC3=CCCC32)c2c(Br)cccc21` (stereo not given in full), the Potency result in [1], in [3] and in assay [4] was “inactive” in each case.
As to `CCOC(=O)CN1C(=O)NC(c2ccc(Br)cc2)C(C(C)=O)=C1C` (stereo not given), the Potency result in [1], in assay [2], in assay [3] and in assay [4] was “inactive” in each case.
On to `COc1ccc2c(c1)[C@@]1(OCCC=C[C@@H]1C)C(=O)N2Cc1ccc(F)cc1`, for which the Potency result in [1], in assay [3] and in assay [4] was “inactive” throughout.
`CCCCCCCC1Cc2ccccc2C(C(C(=O)OC)C(=O)OC)N1C(=O)OC` (stereo not given): the Potency result in assay [1], in assay [3] and in [4] was “inactive” each time.
With `CC(C)(C)Nc1oc(-c2ccccc2)nc1-c1ccccc1F`, the Potency entry in [1], in [2], in assay [3] and in [4] was “inactive” in each case.
Turning to `COc1cc(OC)c([C@@H]2O[C@H](CO)[C@@H](O)[C@H](O)[C@@H]2O)c(OC)c1`, the Potency result in assay [1], in [2], in assay [3] and in assay [4] was “inactive” each time.
Consider `COc1ccc(C=CN(CCc2ccc(OC)c(OC)c2)C(=O)c2ccccn2)cc1`, for which the Potency entry in assay [1], in [2], in assay [3] and in [4] was “inactive” each time.
With `CC(=O)OC[C@H]1O[C@@H](ON=C(C)CCC(=O)OC[C@H]2O[C@H](C#Cc3ccccc3)C=C[C@H]2Oc2ccc(C)cc2)[C@H](OC(C)=O)[C@@H](OC(C)=O)[C@H]1OC(C)=O`, the Potency result in assay [1], in assay [2], in [3] and in [4] was “inactive” in each case.
For the molecule `C=CCC12C=C(OC)C(=O)C(C1=O)C1c3ccccc3CC12` (stereo not given), the Potency entry in assay [1], in [2], in [3] and in assay [4] was “inactive” each time.
As for `COc1cc2c(cc1OC)[C@@H]1O[C@](CCCCN3C(=O)c4ccccc4C3=O)(C2)OC2=C1C(=O)OC1(CCCCC1)C2`, the Potency in assay [1] is 1.69 µM (active); in assay [2] it was 1.9 µM (active). The Potency result in [3] and in [4] was “inactive” throughout.
On to `C[C@@H]1C[C@H]2[C@@H](C)C(=O)N3[C@@H](C[C@@H](C)[C@@H]3c3ccccc3)[C@@H](C)C(=O)N2[C@H]1c1ccccc1`, for which the Potency result in [1], in assay [2], in assay [3] and in assay [4] was “inactive” each time.
In the case of `Cc1cccc(C)c1Nc1oc(-c2ccccc2)nc1-c1cccc2ccccc12`, the Potency entry in assay [1], in assay [2], in assay [3] and in assay [4] was “inactive” throughout.
`C=CC[C@@H]1C=C(C(=O)OC)N(C(=O)C(F)(F)F)[C@@H](c2ccccc2Br)[C@@H]1C`: the Potency result in assay [1], in assay [5], in [3] and in assay [4] was “inactive” each time.
On to `COc1ccc2c(c1)[C@@H](NC(=O)C(F)(F)F)[C@@H]1CCCC[C@]21c1ccccc1`, for which the Potency result in assay [1], in assay [5], in assay [3] and in assay [4] was “inactive” each time.
As for `COc1ccc2c(c1)[C@@]1(OCCC=C[C@@H]1C)C(=O)N2CC=C(C)CCC=C(C)C`, the Potency result in assay [1], in [2], in assay [3] and in assay [4] was “inactive” throughout.
On to `C=C(C)CCCN1C=C(C(=O)OCC)C(c2ccccc2)NC1=O` (stereo not given), for which the Potency entry in assay [1], in [2], in assay [3] and in assay [4] was “inactive” each time.
On to `CCN1C(=NCCc2ccccn2)NC(c2cccc(C(F)(F)F)c2)C(C(=O)OC)=C1C` (stereo not given), for which, in assay [1], the Potency is 0.533 µM (active). Besides, the Potency entry in assay [2] and in [4] was “inactive” each time.
For the molecule `COc1cccc([C@@H]2Oc3ccc(OC)cc3C(=O)[C@@H]2OC(=O)N[C@H]2CCCc3ccccc32)c1`, the Potency entry in assay [1], in assay [3] and in assay [4] was “inactive” in each case.
In the case of `COC(=O)C(C(=O)OC)c1ccccc1[N+](=O)[O-]`, the Potency result in assay [1], in assay [2], in [3] and in assay [4] was “inactive” each time.
Take `C=CC[C@@H]1C=C[C@H](ON=C2c3cc(OC)ccc3O[C@H](c3cccc(OC)c3)[C@@H]2O)[C@H](CO)O1`: the Potency result in [1], in [2], in assay [3] and in assay [4] was “inactive” throughout.
`CC1(O)C(=O)C=C2C=C(CCCCOCc3ccccc3)OC=C2C1=O` (stereo not given): the activity change, negative = inhibition is -27.6% [at 11.4 µM] in assay [6], -25.3% [at 11.4 µM] in [7] and -3.73% [at 11.4 µM] in [8]. For the same molecule, the activity, negative = inhibition in assay [9] was -23.3% [at 11.4 µM]. In addition, the Potency entry in assay [1], in [5], in assay [3] and in [4] was “inactive” each time.

For the origin of these results see PubChem BioAssay (NCATS).
